Pf growth 96h = P. falciparum growth inhibition at 96 hour, primary screen for plastid delayed-death inhibitors. P. falciparum luciferase reporter growth, 96 h. 320,000 compounds, 6.9% hits. AID 504834. Potency, µM (top dose mostly 28.7 µM), most hits filed as inhibitors
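P. falciparum expressing integrated firefly luciferase grown in erythrocytes (2% hematocrit, 0.05% parasitemia final) with compounds for 96 hours at 37 C, 5% CO2. Growth inhibition read as loss of luminescence after adding luciferase detection reagent.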
Pf growth 48h = P. falciparum growth inhibition at 48 hours (one generation); P. falciparum luciferase growth in erythrocytes, 48 h; Potency, µM (doses to about 28.7 µM), most hits filed as inhibitors; 310,000 compounds, 5.9% hits; AID 504832
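Read-out is firefly luciferase luminescence from an integrated reporter in P. falciparum, so falling signal marks reduced parasite growth. Infected erythrocytes were at 2% hematocrit and 0.1% parasitemia (final) in Albumax-supplemented RPMI 1640.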
SARS PLP yeast = SARS-CoV PLP inhibition in yeast; S. cerevisiae expressing SARS-CoV PLpro, growth rescue; Potency, µM (doses to about 32.9 µM), most hits filed as activators; 330,000 compounds, 0.19% hits; AID 485353; calls by dose curve; note: nearly all actives have a fitted effect of over 55% in size
AMA1 RON2 block = disrupts binding of P. falciparum AMA1 to RON2; AlphaScreen AMA1-biotinylated RON2 peptide binding; Potency, µM (top dose mostly 58.2 µM), actives largely listed as inhibitors; 360,000 compounds, 0.2% hits; note: nearly all actives have a fitted effect of over 45% in size
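AMA1 (3D7) with his tag at 25 nM final met compounds first, then biotinylated RON2 peptide at 25 nM; detection used donor plus acceptor beads, 10 µg/mL apiece, read by AlphaScreen after 30 min at room temperature.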
Hits are given with their value; [ ] = another dose, or the depositor's remark. Rows were chosen to be rich in hits. Some 9.4% of all compounds tested hit in one or more screens of this group. Unless noted, calls come from the whole dose curve; as a rule, active = well fitted curve in the direction sought with a large enough effect; inconclusive = small, poorly fitted or top-dose-only effect, or another doubt; inactive = no such curve, though single readings can be large; an effect the other way counts as inactive or inconclusive.

CCCCCCCNC(=O)C1(CC2CC(c3ccccc3)=NO2)CCN(C(=O)c2ccccc2)CC1 (centres undefined) was read as Pf growth 96h 9.28µM, Pf growth 48h 11.7µM, SARS PLP yeast inactive and AMA1 RON2 block inactive.
Cc1c(C(=O)NC2CCCc3ccccc32)oc2ccc(S(=O)(=O)N3CCCCC3)cc12 (centres undefined) was read as Pf growth 96h 1.85µM, Pf growth 48h inconclusive, SARS PLP yeast inactive and AMA1 RON2 block inactive.
For Cc1c(C)c2ccc(O)c(CN3CCCC3)c2oc1=O the results were Pf growth 96h inconclusive, Pf growth 48h inconclusive, SARS PLP yeast inactive and AMA1 RON2 block inactive.
For OCCC1CN(Cc2ccccc2-c2ccco2)CCN1C1CCCC1 (centres undefined) the results were Pf growth 96h inconclusive, Pf growth 48h 9.3µM, SARS PLP yeast inactive and AMA1 RON2 block inactive.
`CCN1CCN(CCC(=O)Nc2ccccc2)CC1` gave Pf growth 96h 13µM, Pf growth 48h inactive, SARS PLP yeast inactive and AMA1 RON2 block inactive.
For CC(C)(C)c1ccc(CSc2nnc(-c3ccccn3)n2Cc2ccco2)cc1 the results were Pf growth 48h 7.4µM, SARS PLP yeast inactive and AMA1 RON2 block inactive.
For COc1ccc(OC)c(NC(=O)c2cc(S(=O)(=O)NCc3ccco3)ccc2F)c1 the results were Pf growth 96h 1.2µM, Pf growth 48h inactive, SARS PLP yeast inactive and AMA1 RON2 block inactive.
Screening COC(=O)C1C(=O)C2=C(CC1C)NC(=O)CC2c1ccc(F)cc1 (centres undefined) returned Pf growth 96h inactive, Pf growth 48h 15µM, SARS PLP yeast inactive and AMA1 RON2 block inactive.
For CC(=O)c1ccc(NC(=O)CSc2nnc(-c3ccncc3)n2C2CC2)cc1 the results were Pf growth 96h inconclusive, Pf growth 48h inactive, SARS PLP yeast inactive and AMA1 RON2 block inactive.
Screening O=C(NCCC1=CCCCC1)c1cccc(S(=O)(=O)N2CCCCC2)c1 returned Pf growth 96h inconclusive, Pf growth 48h inconclusive, SARS PLP yeast inactive and AMA1 RON2 block inactive.
Cc1cccc(Nc2nnc(SC(C)C(=O)NC3CC3)s2)c1 (centres undefined) was read as Pf growth 96h 10µM, Pf growth 48h 13µM, SARS PLP yeast inactive and AMA1 RON2 block inactive.
For Cc1cc[n+](CC(=O)c2ccc(NC(=O)c3ccccc3)cc2)c2ccccc12 the results were Pf growth 96h inconclusive, Pf growth 48h 1.65µM, SARS PLP yeast inactive and AMA1 RON2 block inactive.
For C#CCOCCOCCOCCNc1nc(N2CCN(C(=O)CCCCCCCCCCNC(=O)[C@H](CO)n3cc(CCCCCN)nn3)CC2)nc(N2CCN(C(=O)CCCCCCCCCCNC(=O)[C@H](CCCN=C(N)N)n3cc(C[C@@H](C)CC)nn3)CC2)n1 the results were Pf growth 96h 2.6µM, Pf growth 48h 3.3µM and SARS PLP yeast inactive.
O=C(CCCN1C(=O)c2cccc3cccc(c23)C1=O)NC1CCS(=O)(=O)C1 (centres undefined) was read as Pf growth 96h 11.7µM, Pf growth 48h inconclusive, SARS PLP yeast inactive and AMA1 RON2 block inactive.
CCOC(=O)C1CN(S(=O)(=O)c2ccc(OC)cc2)c2cc(CC(=O)OC)ccc2O1 (centres undefined) was read as Pf growth 96h inactive, Pf growth 48h inactive, SARS PLP yeast inactive and AMA1 RON2 block inactive.
`Oc1ccc(Cl)cc1-c1cc(C(F)(F)C(F)F)nc(-c2ccccc2)n1` gave Pf growth 48h 1.3µM, SARS PLP yeast inactive and AMA1 RON2 block inactive.
Cc1ccc(OCC(=O)N2CCC(N3CC(C)CC(C)C3)CC2)cc1 (centres undefined) was read as Pf growth 96h inconclusive, Pf growth 48h inactive, SARS PLP yeast inconclusive and AMA1 RON2 block inactive.
Screening CCCN1CN=C(Nc2nc3ccccc3o2)NC1 returned Pf growth 96h inactive, Pf growth 48h inactive, SARS PLP yeast inactive and AMA1 RON2 block inactive.
CCCCCCCCOC(=O)c1c(CSC(=N)N)n(C)c2cc(Br)c(OC(C)=O)cc12 was read as Pf growth 96h 10.4µM, Pf growth 48h inconclusive, SARS PLP yeast inactive and AMA1 RON2 block inactive.
Screening CCOc1ccc2nc(Cl)c(C3CC(c4ccco4)=NN3S(=O)(=O)c3ccccc3)cc2c1 (centres undefined) returned Pf growth 96h 7.38µM, Pf growth 48h inconclusive, SARS PLP yeast inactive and AMA1 RON2 block inactive.
CCCC1=C(C(=O)OCC)C(c2cccs2)n2ncnc2N1 (centres undefined) was read as Pf growth 96h inactive, Pf growth 48h inconclusive, SARS PLP yeast inactive and AMA1 RON2 block inactive.
`O=C(Nc1ccc(S(=O)(=O)NC2=NCCCCC2)cc1)c1ccc(Cl)c([N+](=O)[O-])c1` gave SARS PLP yeast inactive and AMA1 RON2 block inactive.
CCCCOc1ccc(S(=O)(=O)Nc2cccnc2)cc1 was read as Pf growth 96h 2.3µM, Pf growth 48h inactive, SARS PLP yeast inactive and AMA1 RON2 block inactive.
Screening CCSc1nnc(-c2ccccc2NC(=O)CC)c(=O)[nH]1 returned Pf growth 96h 4.7µM, Pf growth 48h inactive, SARS PLP yeast inactive and AMA1 RON2 block inactive.
N#Cc1c(-c2ccccc2)c(C#N)c2nc3ccccc3n2c1N was read as Pf growth 96h inactive, Pf growth 48h inactive, SARS PLP yeast inactive and AMA1 RON2 block inactive.
Screening CCNc1nc(NCC)n2c(SCC(=O)Nc3ccc(F)cc3)nnc2n1 returned Pf growth 96h inconclusive, Pf growth 48h inactive, SARS PLP yeast inactive and AMA1 RON2 block inactive.
For CCCCn1c2ccccc2c2nnc(SCC(=O)NC3=NN=C(c4ccccc4)CS3)nc21 the results were Pf growth 96h inconclusive, Pf growth 48h 2.9µM and SARS PLP yeast inactive.
Screening CCOC(=O)CSc1nc2ccccc2n1CC(=O)N(C(C)C)C(C)C returned Pf growth 96h inconclusive, Pf growth 48h inactive, SARS PLP yeast inactive and AMA1 RON2 block inactive.
CC(=O)N1CCN(c2nnc(-c3ccccc3)c3ccccc23)CC1 was read as Pf growth 96h inactive, SARS PLP yeast inactive and AMA1 RON2 block inactive.
For CN(c1ccc(OCC(=O)N2CCCC2)cc1)S(=O)(=O)c1ccc(Cl)cc1 the results were Pf growth 96h inconclusive, Pf growth 48h 10.4µM, SARS PLP yeast inactive and AMA1 RON2 block inactive.
For CCN(CC)CCCN(Cc1cc2cc(OC)ccc2[nH]c1=O)C(=O)Nc1ccc(F)cc1 the results were Pf growth 96h inactive[5.75 µM], SARS PLP yeast inactive and AMA1 RON2 block inactive.
For CCC1=NN(C(=O)COc2ccccc2)C(O)(c2ccncc2)C1 (centres undefined) the results were Pf growth 96h inactive, Pf growth 48h inactive, SARS PLP yeast inactive and AMA1 RON2 block inactive.
For CCN(CC(=O)NC(C)(C)C)C(=O)c1ccc(Br)cc1 the results were Pf growth 96h inactive, Pf growth 48h inactive, SARS PLP yeast inactive and AMA1 RON2 block inactive.
`Cc1cccc(CN2C(=O)NC(c3ccccc3)(c3ccccc3)C2=O)c1` gave Pf growth 96h inconclusive, Pf growth 48h 10µM, SARS PLP yeast inactive and AMA1 RON2 block inactive.
Screening CCC(=O)N1CCc2cc(Br)cc(S(=O)(=O)N3CCCCCC3)c21 returned Pf growth 96h inconclusive, Pf growth 48h 2.9µM, SARS PLP yeast inactive and AMA1 RON2 block inactive.
COc1ccc(CC(=O)OCC(=O)Nc2ccc(Cl)cc2C)cc1 was read as SARS PLP yeast inactive and AMA1 RON2 block inactive.
For CCC(Oc1ccccc1)C(=O)Nc1ccc(S(=O)(=O)N2CCOCC2)cc1 (centres undefined) the results were Pf growth 96h inactive, Pf growth 48h inconclusive, SARS PLP yeast inactive and AMA1 RON2 block inactive.
CCOc1ccc(CNC(=O)c2cc3oc4ccccc4c3n2C)cc1 was read as Pf growth 48h inactive, SARS PLP yeast inactive and AMA1 RON2 block inactive.
O=c1[nH]c(C2CCCN(S(=O)(=O)c3ccccc3Cl)C2)nc2c1nnn2Cc1ccc2c(c1)OCCO2 (centres undefined) was read as Pf growth 96h 13µM, Pf growth 48h inconclusive, SARS PLP yeast inactive and AMA1 RON2 block inactive.

Screens deposited in PubChem BioAssay by National Center for Advancing Translational Sciences (NCATS).
